The source made the active and inactive calls.
Columns and labels:
[1] = optical density shifts of acrAB sulA E. coli – strain DRC41, OD650, 48 h, E. coli filamentation inducer project, primary screen (AID 1152); details: higher = more signal, called active from +8 up or from −8 down;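 note: E. coli MC1000 strain DRC41 lacking acrAB efflux pump and sulA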
[2] = probe aLefty1 binding on compound microarray – biochemical, small-molecule microarray, 635/667 nm fluorescence, primary screen (AID 1153); details: higher = more signal;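 note: score merges spot fluorescence with signal-to-noise ratio from the scanned slide images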
[3] = plasmodial surface anion channel blockers, osmotic lysis – cell-based, P. falciparum Indochina, OD700, 1 h, primary screen (AID 1154); details: P. falciparum Indochina infected RBC osmotic lysis, higher = more signal, called active from +8 up or from −8 down
[4] = plasmodial surface anion channel blockers, osmotic lysis – cell-based, P. falciparum Indochina, OD700, 2 h, primary screen (AID 1155);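 note: lysis reports solute entry through the parasite surface anion channel PSAC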; details: P. falciparum Indochina infected erythrocytes, higher = more signal, called active from +8 up or from −8 down
[5] = changes in parasitized red cell lysis, either direction – P. falciparum Indochina, OD700, 3 h, PSAC antagonist project, primary screen (AID 1156); details: P. falciparum-infected erythrocytes, osmotic lysis, higher = more signal, called active from +8 up or from −8 down
[6] = plasmodial surface anion channel blockers, osmotic lysis – cell-based, P. falciparum Indochina, OD700, 18 h, primary screen (AID 1157); details: P. falciparum Indochina infected erythrocytes, osmotic lysis OD700, 18 h; higher = more signal, called active from +8 up or from −8 down
[7] = S6 kinase pathway phospho-S6 level changes – cell-based, A549, cytoblot, luminescence, serum-stimulated, primary screen (AID 1158); details: 5 h, higher = more signal;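 note: serum-stimulated A549 lung adenocarcinoma cells; signal is phosphorylated S6 detected by cytoblot immunostaining with HRP secondary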
[8] = biological target: NADPH oxidase 2 (Homo sapiens) (UniProt P04839); experiment: compounds shifting NOX2 Amplex Red fluorescence – cell-based, HEK293-NOX2, PMA-stimulated, NOX inhibitor project, primary screen (AID 1159); details: 45 min, higher = more signal, called active from +8 up or from −8 down; note: test concentration not given here
[9] = biological target: NADPH oxidase 4 (Homo sapiens) (UniProt Q9NPH5); experiment: compounds shifting NOX4 Amplex Red fluorescence – cell-based, HEK293-NOX4, tetracycline-induced, NOX inhibitor project, primary screen (AID 1160); details: HEK293-NOX4, Amplex Red H2O2 fluorescence, 45 min; higher = more signal, called active from +8 up or from −8 down
[10] = biological target: NADPH oxidase 5 (Homo sapiens) (UniProt Q96PH1); experiment: compounds shifting NOX5 Amplex Red fluorescence – cell-based, HEK293-NOX5, NOX inhibitor project, primary screen (AID 1161); details: HEK293-NOX5, ionomycin, 45 min, higher = more signal
Chain of NADPH oxidase 5 (Homo sapiens) (Q96PH1 whole entry, looked up): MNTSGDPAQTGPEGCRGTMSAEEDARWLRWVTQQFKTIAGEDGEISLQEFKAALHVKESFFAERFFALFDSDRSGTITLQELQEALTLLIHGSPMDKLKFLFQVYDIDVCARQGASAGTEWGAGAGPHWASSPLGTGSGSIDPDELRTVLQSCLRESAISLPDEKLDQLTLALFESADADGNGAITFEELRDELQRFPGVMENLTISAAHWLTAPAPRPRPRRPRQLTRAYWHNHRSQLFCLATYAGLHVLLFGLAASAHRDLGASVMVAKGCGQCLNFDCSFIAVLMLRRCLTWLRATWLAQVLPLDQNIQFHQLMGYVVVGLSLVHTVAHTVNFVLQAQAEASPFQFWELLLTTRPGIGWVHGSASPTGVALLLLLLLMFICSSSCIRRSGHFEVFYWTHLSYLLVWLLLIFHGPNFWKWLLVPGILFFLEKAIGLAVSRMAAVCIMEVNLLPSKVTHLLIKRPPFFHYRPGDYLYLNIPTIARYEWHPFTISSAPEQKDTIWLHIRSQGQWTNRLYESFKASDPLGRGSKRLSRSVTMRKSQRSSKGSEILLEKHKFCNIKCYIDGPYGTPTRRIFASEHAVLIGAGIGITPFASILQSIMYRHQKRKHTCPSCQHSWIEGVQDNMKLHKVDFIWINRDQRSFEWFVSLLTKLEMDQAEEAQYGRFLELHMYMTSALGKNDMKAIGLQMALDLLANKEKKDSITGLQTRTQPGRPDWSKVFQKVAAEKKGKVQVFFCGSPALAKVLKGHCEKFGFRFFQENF

Chain of NADPH oxidase 4 (Homo sapiens) (Q9NPH5 whole entry, looked up): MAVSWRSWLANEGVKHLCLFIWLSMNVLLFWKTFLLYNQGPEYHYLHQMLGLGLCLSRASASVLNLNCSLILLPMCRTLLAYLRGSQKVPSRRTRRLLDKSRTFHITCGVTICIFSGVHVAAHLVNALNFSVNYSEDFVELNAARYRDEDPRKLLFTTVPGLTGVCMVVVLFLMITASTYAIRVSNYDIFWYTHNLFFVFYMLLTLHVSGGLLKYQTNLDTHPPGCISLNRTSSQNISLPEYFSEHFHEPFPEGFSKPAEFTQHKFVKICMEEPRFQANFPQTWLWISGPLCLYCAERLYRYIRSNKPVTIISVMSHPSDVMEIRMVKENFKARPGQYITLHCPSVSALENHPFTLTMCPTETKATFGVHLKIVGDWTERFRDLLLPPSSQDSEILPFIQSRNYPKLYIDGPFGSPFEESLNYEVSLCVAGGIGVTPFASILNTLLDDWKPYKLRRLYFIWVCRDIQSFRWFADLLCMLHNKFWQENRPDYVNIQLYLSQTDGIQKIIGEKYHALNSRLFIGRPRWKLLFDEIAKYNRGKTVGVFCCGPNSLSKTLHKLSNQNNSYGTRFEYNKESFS
Chain of NADPH oxidase 2 (Homo sapiens) (P04839 whole entry, looked up): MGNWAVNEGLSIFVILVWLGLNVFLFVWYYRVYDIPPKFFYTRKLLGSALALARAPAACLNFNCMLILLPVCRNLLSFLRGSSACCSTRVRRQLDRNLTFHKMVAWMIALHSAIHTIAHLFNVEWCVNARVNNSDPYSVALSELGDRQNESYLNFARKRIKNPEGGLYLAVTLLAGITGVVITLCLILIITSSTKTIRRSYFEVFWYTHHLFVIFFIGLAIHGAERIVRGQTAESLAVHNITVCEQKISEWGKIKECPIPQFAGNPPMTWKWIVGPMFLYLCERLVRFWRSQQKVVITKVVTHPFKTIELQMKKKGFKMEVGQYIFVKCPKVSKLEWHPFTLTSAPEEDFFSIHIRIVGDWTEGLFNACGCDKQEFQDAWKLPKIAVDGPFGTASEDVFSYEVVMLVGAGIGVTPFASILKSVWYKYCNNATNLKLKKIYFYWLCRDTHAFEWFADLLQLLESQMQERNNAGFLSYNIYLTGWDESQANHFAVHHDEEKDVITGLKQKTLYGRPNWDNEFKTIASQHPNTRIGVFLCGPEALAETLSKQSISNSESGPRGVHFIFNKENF

| Compound | z-score [1] | composite z-score [2] | z-score [3] | z-score [4] | z-score [5] | z-score [6] | z-score [7] | z-score [8] | z-score [9] | z-score [10] |
| --- | --- | --- | --- | --- | --- | --- | --- | --- | --- | --- |
| CCOC(=O)[C@H]1C/C=C/C[C@H](C(=O)OCC)C(=O)O[C@H]2[C@@H](OC)O[C@H](CO)[C@@H](OC(=O)Nc3ccc(C#N)cc3)[C@@H]2OC1=O | 3.06 (inactive) | -0.364 | 12.3 (active) | 2.33 (inactive) | -0.906 (inactive) | 1.13 (inactive) | 2.47 | -0.311 (inactive) | 0.2 (inactive) | 1.4 |
| C#CCN(Cc1ccccc1Br)C(/C=C/c1ccccc1)CO (stereo not given) | -0.585 (inactive) | -0.226 | 12.5 (active) | 2.61 (inactive) | -1.31 (inactive) | 0.696 (inactive) | -0.188 | 0.28 (inactive) | -0.157 (inactive) | -2.02 |
| COC(=O)[C@@]1(Cc2ccc(F)cc2)[C@H]2c3cc(C(=O)N4CCCC4)n(Cc4ccc(C)o4)c3C[C@H]2CN1C(=O)c1ccccc1 | -1.63 (inactive) | -0.0464 | 4.25 (inactive) | 0.713 (inactive) | 1.57 (inactive) | 0.886 (inactive) | -0.118 | -0.0294 (inactive) | -0.466 (inactive) | -3.03 |
| COc1ccc(C(=O)Nc2ccc(CN3C(=O)[C@@]4(O[C@@H](CCn5cc([C@H](O)c6ccccc6)nn5)[C@H]([Si](C)(C)c5ccc(OC)cc5)[C@H]4C)c4ccccc43)cc2)cc1 | -0.203 (inactive) | 0.191 | 19.8 (active) | 5.6 (inactive) | 2.08 (inactive) | 1.43 (inactive) | 0.134 | 0.295 (inactive) | 0.709 (inactive) | 2.2 |
| [N-]=[N+]=NCc1ccccc1C[C@]1(C(=O)O)N=C(c2ccc(OCCCO)cc2)O[C@H]1c1ccccc1N=[N+]=[N-] | 0.23 (inactive) | 0.396 | 36.3 (active) | 33.8 (active) | 4.02 (inactive) | 10 (active) | 0.468 | -2.14 (inactive) | 0.705 (inactive) | -1.92 |
| COc1ccc(C(O)C2C=CC3C(=O)NC(=O)C3N2Nc2ccccn2)cc1 (stereo not given) | -0.416 (inactive) | 0.0622 | 0.539 (inactive) | 0.874 (inactive) | -0.079 (inactive) | 0.778 (inactive) | -0.449 | -0.755 (inactive) | -2.56 (inactive) | -1.99 |
| O=C1OCCC/C=C\[C@H]2OC34C=CCN(Cn5nnc6ccccc65)C(=O)[C@H]3N(CCCCCCO)C(=O)[C@@H]4C12 (stereo not given in full) | 3.64 (inactive) | -0.481 | 3.95 (inactive) | -0.392 (inactive) | -0.193 (inactive) | -0.677 (inactive) | 2.58 | 1.15 (inactive) | 0.377 (inactive) | 2.11 |
| O=C1[C@H]2C=C(Br)[C@H](C[C@@H]2c2ccccc2)[C@@]12CO2 | -1.47 (inactive) | 0.0041 | 1.22 (inactive) | 0.497 (inactive) | 0.637 (inactive) | 0.279 (inactive) | -0.327 | 0.242 (inactive) | 0.141 (inactive) | -0.855 |
| O=C1O[C@H](c2ccccc2)[C@H](c2ccccc2)N2[C@H]1[C@@H](C(=O)NC[C@H](O)c1ccccc1)[C@]1(C(=O)Nc3ccccc31)[C@H]2c1ccc(OCCO)cc1 | -1.26 (inactive) | 0.159 | 4.2 (inactive) | 1.36 (inactive) | 0.179 (inactive) | 1.47 (inactive) | 0.0578 | 1.55 (inactive) | 1.02 (inactive) | 1.34 |
| C=CC[C@@]1(C(=O)N(C)C)N=C(c2ccc(OCCCO)cc2)O[C@@H]1c1ccccc1N=[N+]=[N-] | 0.722 (inactive) | 0.57 | 33 (active) | 28.9 (active) | 3.29 (inactive) | 8.39 (active) | -0.195 | -1.12 (inactive) | 0.475 (inactive) | 0.446 |
| CCCN1C(=O)[C@]2(CCS(=O)(=O)c3ccccc3)N=C(c3ccc(OCCCO)cc3)O[C@@H]2c2ccccc21 | 1.51 (inactive) | 0.497 | 29.3 (active) | 21.2 (active) | 1.31 (inactive) | 0.471 (inactive) | 1.42 | -1.5 (inactive) | -0.284 (inactive) | -1.17 |
| COc1ccc(CCN2C(=O)[C@@]3(c4ccc([N+](=O)[O-])cc4)CC(=O)N(C4CCCCC4)[C@@H]3c3ccc(CO)cc32)cc1 | -0.183 (inactive) | 0.131 | -0.715 (inactive) | -0.0259 (inactive) | -0.979 (inactive) | -0.138 (inactive) | -0.423 | -1.47 (inactive) | -0.763 (inactive) | -0.0167 |
| COCCn1c(C(=O)N2CCCC2)cc2c1C[C@H]1CN(C(=O)c3ccccc3)[C@@](Cc3ccc(F)cc3)(C(=O)OC)[C@@H]21 | -1.33 (inactive) | 0.237 | 1.15 (inactive) | 0.137 (inactive) | 2.62 (inactive) | 0.642 (inactive) | -0.0267 | 0.236 (inactive) | 0.191 (inactive) | -4.43 |
| COc1ccc(C(O)C2C=CC3C(=O)N(C)C(=O)C3N2N2CCCCC2)c2ccccc12 (stereo not given) | -1.53 (inactive) | 0.517 | 1.24 (inactive) | 1.05 (inactive) | 1.01 (inactive) | 0.778 (inactive) | -1.08 | 0.273 (inactive) | -1.72 (inactive) | 1.03 |
| COCCOC(=O)N1C(=O)[C@@]2(c3cc(C#CC4(O)CCCCCC4)ccc31)[C@H](c1ccc(O)cc1)N1[C@H](c3ccccc3)[C@H](c3ccccc3)OC(=O)[C@H]1[C@@H]2C(=O)Nc1nc2ccccc2s1 | -0.565 (inactive) | 1.76 | 0.69 (inactive) | 1.05 (inactive) | 0.207 (inactive) | 1.39 (inactive) | -0.502 | 1.75 (inactive) | 0.507 (inactive) | 1.07 |
| C=CCN(Cc1ccccc1)C(=O)C(c1cccs1)N(CCOCCO)C(=O)/C=C\C(=O)O (stereo not given) | 2.73 (inactive) | -0.191 | 2.39 (inactive) | -0.398 (inactive) | 0.213 (inactive) | -0.281 (inactive) | 3.21 | -0.00856 (inactive) | -0.515 (inactive) | -0.659 |
| COC(=O)[C@@]1(Cc2ccc(F)cc2)[C@H]2c3cc(C(=O)N(C)C)n(Cc4nc5ccccc5[nH]4)c3C[C@H]2CN1C(=O)c1ccccc1 | -0.827 (inactive) | -0.0297 | 20.5 (active) | 3.05 (inactive) | 1.13 (inactive) | 0.91 (inactive) | -0.377 | -0.0764 (inactive) | 0.32 (inactive) | -2.06 |
| O=C1O[C@H](c2ccccc2)[C@H](c2ccccc2)N2[C@H]1[C@@H](C(=O)Nc1nc3ccccc3s1)[C@]1(C(=O)Nc3ccc(C#CCCO)cc31)[C@H]2c1ccc(OCCO)cc1 | -0.448 (inactive) | 1.34 | 3.09 (inactive) | 2.02 (inactive) | 0.97 (inactive) | 2 (inactive) | -0.472 | 1.18 (inactive) | 0.111 (inactive) | 0.278 |
| C=C(COC)/C(=C/C[C@@H](OC(C)=O)c1ccc(OCCO)cc1)c1cc(C(=O)OC)ccc1OC | 0.0977 (inactive) | 0.139 | 11.2 (active) | 1.87 (inactive) | 0.681 (inactive) | 0.601 (inactive) | -0.0505 | -0.0514 (inactive) | -0.355 (inactive) | -1.57 |
| CC(C)N1C(=O)c2ccccc2[C@](C)(C(=O)NCc2ccccc2)[C@@H]1c1ccc(CO)cc1 | -0.884 (inactive) | -0.101 | 1.53 (inactive) | 0.349 (inactive) | 0.24 (inactive) | 0.645 (inactive) | 0.0331 | -0.291 (inactive) | -0.0216 (inactive) | -0.54 |
| COCCCN1C(=O)[C@@]2(c3ccc([N+](=O)[O-])cc3)CC(=O)N(C3CCCCC3)[C@@H]2c2ccc(CO)cc21 | -0.0972 (inactive) | -0.35 | -0.141 (inactive) | -0.063 (inactive) | -0.382 (inactive) | 0.0583 (inactive) | -0.495 | -2.14 (inactive) | -1.3 (inactive) | -0.379 |
| C#CCN(CC1=CCCCC1)[C@H](c1ccccc1Br)[C@@H](O)Cc1ccccc1 | 1.5 (inactive) | -0.0547 | 3.02 (inactive) | 0.849 (inactive) | 0.372 (inactive) | 0.109 (inactive) | 0.114 | -0.456 (inactive) | 0.191 (inactive) | -1.45 |
| CCOC(=O)C[C@H]1[C@H](OC(=O)c2ccc(C(=O)c3ccccc3)cc2)[C@@H](NC(=O)c2ccc(-c3ccccc3)cc2)c2cc(OCCCO)ccc2N1C(=O)c1ccccc1 | -0.948 (inactive) | -0.199 | 0.358 (inactive) | 0.135 (inactive) | -0.559 (inactive) | -0.16 (inactive) | 0.0156 | 0.788 (inactive) | 0.379 (inactive) | 0.551 |
| COC(=O)c1c(CC[C@@H](CO)NC(=O)N2CCC[C@H]2Cn2cc(-c3ccccn3)nn2)oc(C(C)=O)c1C(=O)OC | 1.04 (inactive) | -0.101 | 1.58 (inactive) | -0.448 (inactive) | -0.315 (inactive) | -0.741 (inactive) | 0.882 | -2.6 (inactive) | -1.44 (inactive) | -1.84 |
| C=CCN1C(=O)[C@@]2(O[C@@H](CCO)[C@H]([Si](C)(C)c3ccc(OC)cc3)[C@H]2C)c2cc(NC(=O)c3ccc(OC)cc3)ccc21 | -0.0564 (inactive) | -0.147 | 23.3 (active) | 6.69 (inactive) | 0.978 (inactive) | 1.75 (inactive) | 0.26 | -3.81 (inactive) | -0.905 (inactive) | -0.695 |
| CN(C)CCCCCCNC(=O)[C@@H]1C[C@@H]2C(=O)N[C@@H](CCCCN)C(=O)N2[C@@H]1c1cccc(OCCO)c1 | -0.374 (inactive) | 2.74 | 1.59 (inactive) | -0.644 (inactive) | 0.0026 (inactive) | -2.47 (inactive) | 1.51 | 0.853 (inactive) | 0.7 (inactive) | 1.95 |
